Screens as filed in PubChem.
A selection: hits, their analogues and other compounds. The true share with any hit is near 2.2%.
M1 PAM = human M1 muscarinic receptor positive allosteric modulators, primary screen, CHO-K1 cells, Fluo-8 calcium fluorescence, 1536-well; activation, % at 3 µM; Muscarinic acetylcholine receptor M1 (Homo sapiens), P11229; CHO-K1 hM1, ACh EC20; 0% = ACh EC20, 100% = maximal ACh; 360,000 compounds, 0.088% hits; in the data active = activation above about 19%, passing the limit was not always enough
CHRM4 agonist = human M4 muscarinic receptor agonists, primary screen, CHO-K1 cells, Fluo-8 calcium fluorescence; Muscarinic acetylcholine receptor M4 (Homo sapiens), P08173; CHO-K1 hM4/Gqi5; vehicle 0%, full acetylcholine response 100%; activation, % at 3 µM; 360,000 compounds, 0.14% hits; AID 624127, 2012;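 active = activation above the run mean over all test wells plus 3 SD, cut at about 32% in these data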;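 note: peak over basal fluorescence ratio per well then scaled between controls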
Target sequence (P08173 whole entry, looked up): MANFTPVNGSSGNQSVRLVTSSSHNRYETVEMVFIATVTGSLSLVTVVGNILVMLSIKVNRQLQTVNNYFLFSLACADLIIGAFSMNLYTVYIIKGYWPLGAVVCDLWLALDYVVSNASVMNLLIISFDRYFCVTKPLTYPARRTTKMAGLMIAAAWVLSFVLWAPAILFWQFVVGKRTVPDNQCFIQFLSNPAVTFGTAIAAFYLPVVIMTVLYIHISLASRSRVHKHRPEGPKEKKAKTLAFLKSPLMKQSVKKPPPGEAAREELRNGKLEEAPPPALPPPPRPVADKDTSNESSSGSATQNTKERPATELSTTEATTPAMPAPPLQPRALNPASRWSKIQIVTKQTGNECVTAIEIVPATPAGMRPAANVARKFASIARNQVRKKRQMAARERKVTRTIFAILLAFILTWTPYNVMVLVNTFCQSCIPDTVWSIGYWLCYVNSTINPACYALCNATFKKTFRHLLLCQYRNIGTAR
M4 antag = human M4 muscarinic receptor antagonists, primary screen, CHO cells, Fluo-8 calcium fluorescence; Muscarinic acetylcholine receptor M4 (Homo sapiens), P08173; CHO-hM4 cells, ACh EC80; inhibition, % at 3 µM; 360,000 compounds, 0.73% hits;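 active = inhibition above its plate's cutoff, the mean inhibition of sample wells plus 3 SD, cut at about 27% in these data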
CHRM1 agonist = human M1 muscarinic receptor agonists, primary screen, Fluo-8 calcium fluorescence, CHO-K1 cells, HTS; Muscarinic acetylcholine receptor M1 (Homo sapiens), P11229; CHO-K1 hM1, agonist mode; 0% DMSO, 100% acetylcholine EC100; activation, % at 3 µM; 360,000 compounds, 0.33% hits; AID 588814, 2011;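 active = activation above the run's mean compound activation plus 3 SD, cut at about 16% in these data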;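 note: peak over basal fluorescence ratio within a 140 s kinetic read after compound addition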
M4 PAM = human M4 muscarinic receptor positive allosteric modulators, primary screen, CHO-K1 cells, Fluo-8 calcium fluorescence. Muscarinic acetylcholine receptor M4 (Homo sapiens), P08173. activation, % at 3 µM. CHO-K1 hM4/Gqi5, ACh EC20; 0% = ACh EC20, 100% = maximal ACh. 360,000 compounds, 0.4% hits. AID 624126, 2012;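 active = activation above its plate's cutoff, the mean activation of sample wells plus 3 SD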
CHRM1 antagonist = human M1 muscarinic receptor antagonists, primary screen, CHO-K1 cells, Fluo-8 calcium fluorescence, 1536-well | 360,000 compounds, 1.3% hits | inhibition, % at 3 µM | CHO-K1 hM1, ACh EC80 antagonist | AID 588852, 2011;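 active = percent inhibition above its own plate's cutoff, namely the mean of that plate's compound wells plus 3 SD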;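 note: peak over basal fluorescence ratio during 140 s after agonist addition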
Large screens that a line does not name were inactive.

CCc1c(C)nc2[nH]nc(-c3ccccc3)n2c1=O	none
CCCCNc1c(-c2ccc(OC)c(SC3CCCCC3)c2)nc2cc(C)ccn12	M4 antag 29
COc1ccc(OCc2nn3c(-c4cccc(OC)c4)nnc3s2)cc1	M4 PAM 21
Cn1nnnc1SCC(=O)N1N=C(c2ccc(Cl)cc2)CC1c1ccco1 (configuration not stated)	none
Cc1nc(Cl)sc1C(=O)O	M4 PAM 34
CN(C)/C=N/c1sc2c(c1C#N)CC(C)(C)NC2(C)C	M1 PAM 23
CCN(CC)C(=O)COc1cccc2ccccc12	M4 PAM 29
O=C(Nc1ccc(N2CCN(C(=O)c3ccco3)CC2)c(Cl)c1)c1cc2ccccc2o1	M4 antag 51, CHRM1 antagonist 37
Cn1c(=O)c2c(ncn2CC(=O)Nc2nccs2)n(C)c1=O	none
N#Cc1c(F)cccc1N1CCN(Cc2ccc3c(c2)OCO3)CC1	CHRM1 antagonist 66.1
CC(=O)c1ccc(N2CCN(C(=S)Nc3ccccc3)CC2)cc1	none
O=C(N/N=C/c1ccc(-c2ccc(Cl)c(C(=O)O)c2)o1)c1cc2c(ccc3ccccc32)o1	M4 antag 27
CCCS(=O)(=O)N1CCN(CC2CC3C=CC2C3)CC1 (configuration not stated)	CHRM1 agonist 22
O=C(CC1C(=O)NCCN1C(=O)Nc1ccc(F)cc1F)Nc1cc(Cl)ccc1Cl (configuration not stated)	none
CN1CCN(C(c2cccs2)c2nnnn2Cc2ccc(F)cc2)CC1 (configuration not stated)	none
COc1ccc(C(C(=O)OCCN(C)C)c2ccccc2)cc1 (configuration not stated)	CHRM1 antagonist 78
COc1ccc(CNc2ncc(-c3ccc(F)cc3)n2C)c2ccccc12	none
CC(=O)NN1C(=O)/C(=C/c2ccc(Br)o2)SC1=S	M1 PAM 21.1
O=[N+]([O-])c1ccc(S(=O)(=O)NCCc2cn3ccccc3n2)cc1	M1 PAM 28
O=C(c1cccc(Br)c1)N1CCN(c2cnn(-c3ccccc3)c(=O)c2Cl)CC1	M4 PAM 35
COc1ccc(N2C(=O)CSC23C(=O)Nc2ccccc23)cc1 (configuration not stated)	none
O=S(=O)(c1ccccc1)N1CCC(n2nnc3cc(F)ccc32)CC1	none
COc1cccc(CC2(CO)CCCN(Cc3ccc(-c4ccco4)cc3)C2)c1 (configuration not stated)	none
O=C(Nc1ccc(Cl)cc1)N1CCN(c2ccc3nnc(-c4ccc(F)cc4)n3n2)CC1	CHRM1 antagonist 41.5
CCC1CCCCN1CCCNC(=O)CNC(=O)c1nn(-c2ccc(OC)cc2)c(=O)c2ccccc12 (configuration not stated)	CHRM1 antagonist 40
CSc1ccc(CN2CCC(Oc3cccc(C(=O)N4CCCC4)c3)CC2)cc1	M4 antag 55, CHRM1 antagonist 75
O=C1c2cccc3c(N4CCCCC4)ccc(c23)C(=O)N1c1ccccn1	none
CC(=O)c1cc2ccccc2oc1=O	none
COc1ccc(Cc2c(O)nc[nH]c2=O)cc1	none
COC(=O)C1=C(CSCc2ccco2)NC(=O)NC1c1cc(C)ccc1C (configuration not stated)	none
FC(F)Oc1ccc(NC(=S)NC2CCCCCCC2)cc1	CHRM1 antagonist 34.2
Cn1c(CN2CCCCC2)nc2cc(NS(=O)(=O)c3ccc(Cl)cc3)ccc21	CHRM4 agonist 43.0
Cc1cccc(NC(=O)CN2CCN(C(=O)c3cncn3-c3ccc(F)cc3)CC2)c1C	none
O=C(CN1CCCCC1)Nc1ccccc1-c1ccccc1	M4 antag 68, CHRM1 antagonist 101
COc1ccccc1CCn1cnc(-c2ccc(Br)cc2)c1C(C)C	none (no result: M1 PAM, CHRM1 agonist, CHRM1 antagonist)
CCOc1ccc(CCN2C(=S)N([C@@H](Cc3ccc(O)cc3)CN3CCC[C@@H]3CN3C(=S)NC[C@@H]3Cc3ccccc3)C[C@@H]2Cc2ccccc2)cc1	none
